Assay outcomes from PubChem.
The full list was thinned out, with hits kept by preference.
TDP1 cell noCPT – qHTS for Inhibitors of human tyrosyl-DNA phosphodiesterase 1 (TDP1): qHTS in cells in absence of CPT. DT40 Tdp1-/- hTDP1 cells, no CPT, ATP luminescence, 48 h. Potency, µM (doses to about 46.2 µM), inactives show top-dose activity change, negative = growth inhibition, most hits filed as inhibitors. 420,000 tested, 15% active. AID 686978, 2013; note: potency is the fitted concentration of half-maximal effect; nearly all actives have a fitted effect of over 55% in size
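Compound effects on proliferation are scored in DT40 Tdp1-/-;hTDP1 cells in the absence of CPT. ATP levels (CellTiter-Glo luminescence) are recorded after a ≥48 hr, 37 °C incubation.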
TDP1 cell CPT – growth inhibition of DT40 Tdp1-/-;hTDP1 cells with camptothecin (screen for TDP1 inhibitors); 420,000 tested, 12% active; Potency, µM (titrated, usually from 46.2 µM), for inactives: top-dose activity change, negative = growth inhibition, hits mostly inhibitors; AID 686979; chicken DT40 Tdp1-/-;hTDP1 cells + 20 nM CPT, ATP luminescence, 48 h; note: potency is the fitted concentration of half-maximal effect; nearly all actives have a fitted effect of over 55% in size
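Chicken DT40 Tdp1-/- cells stably complemented with human TDP1 were seeded at 400 cells/well in medium containing 20 nM camptothecin, exposed to pin-transferred compounds, and grown at 37 °C for at least 48 hr. Viability was read as ATP luminescence.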
12-LOX inh – inhibitors of human 12S-lipoxygenase ALOX12; purified 12hLO, xylenol orange hydroperoxide absorbance; Potency, µM (titrated, usually from 108 µM), inactives show top-dose activity change, negative = inhibition, usual class: inhibitors; P18054; 580,000 tested, 1.1% active; note: potency is the fitted concentration of half-maximal effect
Target sequence (P18054 whole entry, looked up): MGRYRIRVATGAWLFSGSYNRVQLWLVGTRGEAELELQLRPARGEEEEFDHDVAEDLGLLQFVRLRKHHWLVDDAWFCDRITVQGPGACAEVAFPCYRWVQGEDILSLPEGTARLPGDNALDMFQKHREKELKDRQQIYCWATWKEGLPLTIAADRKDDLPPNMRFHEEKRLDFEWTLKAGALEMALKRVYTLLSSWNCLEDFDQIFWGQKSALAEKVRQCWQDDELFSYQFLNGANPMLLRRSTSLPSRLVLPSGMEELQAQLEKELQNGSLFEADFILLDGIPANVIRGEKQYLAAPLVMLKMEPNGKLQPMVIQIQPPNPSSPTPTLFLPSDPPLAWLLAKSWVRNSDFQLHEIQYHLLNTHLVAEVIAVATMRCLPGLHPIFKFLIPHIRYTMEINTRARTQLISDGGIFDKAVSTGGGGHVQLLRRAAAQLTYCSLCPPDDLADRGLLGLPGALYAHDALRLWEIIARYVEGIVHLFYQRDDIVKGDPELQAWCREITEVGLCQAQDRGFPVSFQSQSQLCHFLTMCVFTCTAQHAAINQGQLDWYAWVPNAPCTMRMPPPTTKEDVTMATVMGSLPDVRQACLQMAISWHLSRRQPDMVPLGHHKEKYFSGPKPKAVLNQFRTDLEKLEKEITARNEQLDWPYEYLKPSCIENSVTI
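Purified human 12hLO at 150 nM in 25 mM Hepes, 0.01% Triton X-100, pH 7.0, preincubated 15 min at room temperature with compound. Reaction started with 40 uM arachidonic acid, 30 min at room temperature. Hydroperoxide measured by Fe-xylenol orange, 573/405 nm absorbance ratio.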
HT1080NT lethal – kills 2HG-producing HT-1080-NT fibrosarcoma cells; HT-1080-NT fibrosarcoma viability, CellTiter-Glo ATP luminescence, 48 h; Potency, µM (titrated, usually from 46.1 µM), for the others: top-dose activity, negative = less viability, usual class: cytotoxic; 360,000 tested, 1.6% active;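 note: NT is the 2HG producing partner of a matched IDH1 knockdown line; potency is the fitted concentration of half-maximal effect; 0% = DMSO-treated cells and -100% = media-only wells without cells; nearly all actives have a fitted effect of over 55% in size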
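Luminescent CellTiter-Glo readout after 48 hours of compound exposure at 37 degrees C defined viability of HT-1080-NT cells. Activity was normalized to DMSO wells and cell-free media wells; concentration-response curves were fitted and assigned curve classes.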
IL1B secr inh – blocks inflammasome-driven IL-1 beta release. 360,000 tested, 4.7% active. activity change, % at 57.5 µM. THP-1 LPS/ATP IL-1B secretion, AlphaLISA, 16 h; hits give low values. AID 743279; in the data active = activity change below about -50%; inconclusive = mostly about -30% to -49%
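Secreted IL-1B measured by AlphaLISA bead assay after 16 h compound exposure of THP-1 cells; compounds (final up to 57.5 uM) added 1 h before LPS (250 ng/mL) and ATP (1.25 mM) stimulation; lower signal means less secretion.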
HT1080 IDH1KD tx – kills HT-1080 cells with IDH1 knockdown | AID 686971 | 360,000 tested, 2% active | Potency, µM (series often up to 46.1 µM), for inactives: at the top dose activity, negative = toxicity, most hits filed as cytotoxic | HT-1080 IDH1 knockdown viability, ATP luminescence, 48 h;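 note: potency is the fitted concentration of half-maximal effect; 0% = DMSO wells and -100% = cell-free medium wells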
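Assay cells: HT-1080 with IDH1 knockdown, 750 per well, RPMI/5% FBS. Exposure: 48 h at 37 °C following 2 h pre-incubation. Read: CellTiter-Glo luminescence; fitted concentration-response, curve class assigned.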
An asterisk follows results filed as active; ? = inconclusive; / = not tested or not shown; [ ] = remark or other dose. Unless noted, calls come from the whole dose curve; as a rule, active = well fitted curve in the direction sought with a large enough effect; inconclusive = small, poorly fitted or top-dose-only effect, or another doubt; inactive = no such curve, though single readings can be large; an effect the other way counts as inactive or inconclusive. Unless noted, % is set by controls: 0 for no effect and ±100 for the full control effect.

SMILES | TDP1 cell noCPT | TDP1 cell CPT | 12-LOX inh | HT1080NT lethal | IL1B secr inh | HT1080 IDH1KD tx
COCCn1c(SCC(=O)Nc2cccc(OC)c2)nc2c(oc3ccccc32)c1=O | 7.3µM* | 5.8µM* | -16% | -14% | -5 | 1%
CC(C)(C)c1ccc(S(=O)(=O)NCC(=O)Nc2sc3c(c2C(N)=O)CCCC3)cc1 | ? | 1% | 16% | -1% | 2 | -1%
O=S(=O)(c1ccccc1)N1CCN(S(=O)(=O)N2CCCCCC2)CC1 | -16% | 5% | -14% | -4% | 14 | -14%
C/C(=N\NC(=O)c1ccc(N/N=C(\C)c2ccncc2)cc1)c1ccncc1 | 21µM* | ? | -28% | -7% | -82* | -25%
COc1ccc(SC[C@H](Cc2ccccc2)N2CCN(C)CCC2=O)cc1 | ? | ? | 11% | 0% | -15 | -5%
Cc1nn(CCC#N)c(C)c1[C@@H]1C=C[C@@H](NCc2ccc(C(C)C)cc2)C1 | / | / | 3%[176 µM] | / | / | /
Cc1ccc(OCC(=O)N2CCC3(CC2)CC(OCC2CC2)CCO3)cc1 (stereo not drawn) | / | / | 31% | / | / | /
CCOC(=O)N1CCN(C(=O)CN(Cc2ccccc2)S(C)(=O)=O)CC1 | 2% | ? | 9% | -5% | -16 | 1%
Cc1cccc(C)c1NC(=O)CCCN1C(=O)CCn2nc(-c3cn(C)c4ccccc34)cc21 | 13µM* | ? | -14% | / | / | /
CC(=O)Nc1ccc(C(=O)/C=C/c2ccco2)cc1 | ? | 21µM* | ? | 1% | -7 | 0%
O=C(c1cc(C2CC2)nc2onc(C3CCCN3)c12)N1CCOCC1 (stereo not drawn) | / | / | -2%[6.33 µM] | / | / | /
COc1ccc(-c2cc(NCc3ccc(C)cc3)n3cnnc3n2)cc1 | 13µM* | 15µM* | -16% | / | / | /
CCC(C)OC(=O)COc1ccc2c(=O)c(Oc3ccc(C(C)(C)C)cc3)coc2c1 (stereo not drawn) | / | / | 34% | / | / | /
COc1ccc(Cl)cc1NC(=O)CSc1nc(N2CCCCC2)nc(N2CCCCC2)n1 | 16µM* | ? | 0% | 6% | 14 | 9%
O=C(Nc1ccc(-c2cnc(C3CC3)o2)cc1)c1cccc(F)c1 | / | / | -32% | / | / | /
Cc1ccc(NC(=O)CSc2nccn2C2CCCC2)cc1Cl | ? | ? | -30% | / | / | /
O=S(=O)(/N=C(\Sc1ccc(Cl)cc1)c1ccccc1)c1ccccc1 | 21µM* | 12µM* | ? | 4% | -113* | 3%
O=C(NCCc1ccc(Cl)cc1)c1cc2c(s1)-c1ccccc1OC2 | / | / | -28% | / | / | /
Cc1onc(-c2ccccc2Cl)c1C(=O)Nc1nnc(-c2ccc(Br)cc2)s1 | ? | 16µM* | 8% | -17% | 19 | -16%
Cc1nn(C)cc1C(=O)N1C[C@@H](CO)[C@H](c2ccncc2)C1 | / | / | 50µM* | / | / | /
O=C(NCc1cccs1)c1ccc2c(c1)N(Cc1ccccc1)C(=O)CS2=O (stereo not drawn) | / | / | -17% | / | / | /
CCOc1ccc(NC(=O)c2nc(S(=O)(=O)Cc3ccccc3F)ncc2Cl)cc1 | 0.33µM* | 0.37µM* | ? | / | / | /
COCCN1CCC(CNC(C)=O)CC1 | / | / | -26% | / | / | /
COc1ccc2sc3c(=O)[nH]c4ccccc4c3c2c1 | 1.6µM* | 5.8µM* | -7% | -22% | 12 | -15%
CCC(CC)NC(=O)Nc1ccc(C)cc1Br | / | / | -25% | / | / | /
SMILES | TDP1 cell noCPT | TDP1 cell CPT | 12-LOX inh | HT1080NT lethal | IL1B secr inh | HT1080 IDH1KD tx
CN1CCC(=O)N([C@H](CSc2ccccc2)Cc2ccccc2)CC1 | ? | ? | -4% | 0% | -4 | -7%
O=C1Nc2ccccc2O[C@H]2C[C@@H]1N(Cc1ccnc3ccccc13)C2 | / | / | 55%[176 µM] | / | / | /
COc1ccc(Nc2nc3cc(Cl)c(Cl)cc3n3cnnc23)cc1Cl | 13µM* | ? | 0% | / | / | /
CCn1nc(C)c2ccn(CC(=O)NCc3ccccc3C(F)(F)F)c(=O)c21 | / | / | 0% | / | / | /
CCOc1ccc(NCc2cccn2-c2nnc(N3CCC(C(=O)NCCCN4CCCCC4)CC3)s2)cc1 | 23µM* | ? | 0% | -26% | -6 | 0%
CN(N=O)c1ccc(/C=C2\C=Cc3ccccc32)cc1 | -28% | 2% | / | / | / | /
CC(C)(C)CC(C)(C)SSc1n[nH]c(=S)s1 | ? | ? | 35µM* | 18% | -73* | 10%
CCc1c(C(=O)N2CCCC3(CCNC3)C2)[nH]c2ccccc12 (stereo not drawn) | / | / | 42% | / | / | /
NNC(=O)c1cc(-c2ccccc2)sc1N | -22% | -2% | -24% | -4% | 0 | 13%
COc1ccccc1-n1c(-c2ccccc2)n[nH]c1=S | 2% | 22% | -30% | ? | 21 | 2.6µM*
CC(C)(C)c1ccc(-n2ncc3c2CCCC3NC(=O)c2c[nH]c(=O)[nH]c2=O)cc1 (stereo not drawn) | / | / | 16% | / | / | /
COc1cccc(Cn2c(=O)c(-c3ccc(Cl)cc3)nc3cnc(N4CCNCC4)nc32)c1 | 5.8µM* | 5.8µM* | -24% | / | / | /
CCOC(=O)c1cccc(NC(=O)CCc2c(C)nn(-c3ccc(N4CCCCC4)nn3)c2C)c1 | 23µM* | ? | -7% | / | / | /
O=c1c2c(-c3cccs3)csc2ncn1-c1ccccc1 | ? | -28% | -11% | -17% | -2 | -6%
CC(C)n1nccc1N(Cc1ccc(Cl)cc1)S(=O)(=O)c1ccccc1 | ? | -29% | 0% | -23% | -71* | -22%
O=C(NC1CCCCC1)C(c1ccccc1)n1c(=O)c(-c2cc3ccccc3[nH]2)nc2ccccc21 (stereo not drawn) | ? | ? | -11% | -27% | -69* | ?
CCCn1c(=O)c2c(nc3n2CCCN3Cc2ccccc2)n(C)c1=O | -15% | ? | -16% | -7% | -6 | -18%
